Experimental findings from PubChem BioAssay (NCATS) are described below.

A short description of assay [1]: Quantitative High-Throughput drug screen in 47 multiple myeloma cell lines against the NCATS MIPE library collection: KMM1_JCRB cell viability assay (AID 1918960). Also: nearly all actives have a fitted effect of over 30% in size. The procedure, abridged:
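Each line was plated at 500 cells/well and treated 48 h with library drugs. Viability came from CellTiter-Glo luminescence relative to DMSO and cell-free medium controls.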

A short description of assay [2]: Quantitative High-Throughput drug screen in 47 multiple myeloma cell lines against the NCATS MIPE library collection: Karpas417_ECACC cell viability assay (AID 1918961). The note with it: Karpas417 myeloma viability, CellTiter-Glo ATP luminescence, 48 h; viability (% of DMSO): at 45.8 µM (top of the series). The method, boiled down:
(§1)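 Luminescent ATP measurement with CellTiter-Glo gives viability, scaled between DMSO-only wells (100%) and media-only wells (0%). Cells, 500 per well, faced library compounds for 48 hours at 37C.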
A general note: ATP-based viability assays read luminescence as a measure of living cells.

A short description of assay [3]: Quantitative High-Throughput drug screen in 47 multiple myeloma cell lines against the NCATS MIPE library collection: KHM11_PLB cell viability assay (AID 1918962). Also: nearly all actives have a fitted effect of over 35% in size. The method, boiled down: (§2)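 qHTS of the MIPE 4.0 collection: 500 myeloma cells/well, 48 h drug exposure at 37C in 5% CO2, then CellTiter-Glo for 5 min at room temperature before luminescence reading.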

Assay [4] can be described thus: Quantitative High-Throughput drug screen in 47 multiple myeloma cell lines against the NCATS MIPE library collection: JIM3_ECACC cell viability assay (AID 1918963; also: nearly all actives have a fitted effect of over 35% in size). The procedure, abridged:
as §2

Assay [5] can be described thus: Quantitative High-Throughput drug screen in 47 multiple myeloma cell lines against the NCATS MIPE library collection: JIM1_ECACC cell viability assay (AID 1918964). The procedure, abridged:
(§3)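 Steps: seed 500 cells per well; pin-transfer MIPE 4.0 library; incubate 48 h at 37C, 5% CO2, humidified; add CellTiter-Glo, 5 min room temperature; read luminescence.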

Assay [6] is described as follows: Quantitative High-Throughput drug screen in 47 multiple myeloma cell lines against the NCATS MIPE library collection: INA6_PLB cell viability assay (AID 1918965; also: nearly all actives have a fitted effect of over 55% in size). The procedure, abridged: as §1
The nature of assay [7]: Quantitative High-Throughput drug screen in 47 multiple myeloma cell lines against the NCATS MIPE library collection: JJN3_DSMZ cell viability assay (AID 1918966; also: nearly all actives have a fitted effect of over 50% in size). The method, boiled down: as §3
Assay [8] is described as follows: Quantitative High-Throughput drug screen in 47 multiple myeloma cell lines against the NCATS MIPE library collection: H1112_PLB cell viability assay (AID 1918967; also: nearly all actives have a fitted effect of over 30% in size). The procedure, abridged: as §3
Assay [9] in a line: Quantitative High-Throughput drug screen in 47 multiple myeloma cell lines against the NCATS MIPE library collection: Karpas25_ECACC cell viability assay (AID 1918968; also: nearly all actives have a fitted effect of over 35% in size). The procedure, abridged:
as §3

The nature of assay [10]: Quantitative High-Throughput drug screen in 47 multiple myeloma cell lines against the NCATS MIPE library collection: KMS27_JCRB cell viability assay (AID 1918970). Also: nearly all actives have a fitted effect of over 30% in size. The procedure, abridged: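 Myeloma cells (500 per well) were exposed to MIPE 4.0 compounds for 48 h at 37 °C, 5% CO2; viability was read as ATP luminescence with CellTiter-Glo, normalized to DMSO-only (100%) and media-only (0%) wells.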

A short description of assay [11]: Quantitative High-Throughput drug screen in 47 multiple myeloma cell lines against the NCATS MIPE library collection: KMS12BM_JCRB cell viability assay (AID 1918971). Also: nearly all actives have a fitted effect of over 35% in size. The procedure, abridged: (§4)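 CellTiter-Glo luminescence (ATP) after 48 h compound exposure, 37C/5% CO2; 500 cells/well; MIPE 4.0 approved/investigational drugs pinned in; DMSO = 100%, media only = 0% viability.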

A short description of assay [12]: Quantitative High-Throughput drug screen in 47 multiple myeloma cell lines against the NCATS MIPE library collection: KMS12PE_JCRB cell viability assay (AID 1918972). Also: nearly all actives have a fitted effect of over 30% in size. The method, boiled down:
as §1

The nature of assay [13]: Quantitative High-Throughput drug screen in 47 multiple myeloma cell lines against the NCATS MIPE library collection: KMS20_JCRB cell viability assay (AID 1918973). Also: nearly all actives have a fitted effect of over 45% in size. The procedure, abridged:
as §3

A short description of assay [14]: Quantitative High-Throughput drug screen in 47 multiple myeloma cell lines against the NCATS MIPE library collection: KMS21BM_JCRB cell viability assay (AID 1918974). As to conditions: ATP luminescence, 48 h; viability: at 45.8 µM (top of the series) unless noted. The procedure, abridged:
as §3

The nature of assay [15]: Quantitative High-Throughput drug screen in 47 multiple myeloma cell lines against the NCATS MIPE library collection: MOLP8_DSMZ cell viability assay (AID 1918977). Also: nearly all actives have a fitted effect of over 45% in size. The procedure, abridged: (§5)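 qHTS format: cells plated (500/well), pin-dosed with MIPE 4.0 compounds, kept 48 h at 37 °C. Readout was CellTiter-Glo luminescence, median RLU.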
Assay [16] in a line: Quantitative High-Throughput drug screen in 47 multiple myeloma cell lines against the NCATS MIPE library collection: NCIH929_DSMZ cell viability assay (AID 1918978). Also: nearly all actives have a fitted effect of over 35% in size. The procedure, abridged:
as §5

Assay [17] in a line: Quantitative High-Throughput drug screen in 47 multiple myeloma cell lines against the NCATS MIPE library collection: OCIMY1_PLB cell viability assay (AID 1918979). Also: nearly all actives have a fitted effect of over 35% in size. The procedure, abridged: as §5
The nature of assay [18]: Quantitative High-Throughput drug screen in 47 multiple myeloma cell lines against the NCATS MIPE library collection: KMS26_JCRB cell viability assay (AID 1918975). Also: nearly all actives have a fitted effect of over 45% in size. The procedure, abridged:
as §4

Assay [19] in a line: Quantitative High-Throughput drug screen in 47 multiple myeloma cell lines against the NCATS MIPE library collection: MMM1_PLB cell viability assay (AID 1918976). Also: nearly all actives have a fitted effect of over 35% in size. The procedure, abridged:
as §5

The nature of assay [20]: Quantitative High-Throughput drug screen in 47 multiple myeloma cell lines against the NCATS MIPE library collection: MM1S_ATCC cell viability assay (AID 1918980). Also: nearly all actives have a fitted effect of over 45% in size. The procedure, abridged: as §5

Results filed as inconclusive are left out. Active and inactive are the calls of the source. Calls follow the shape of the dose curve; as a rule, active = well fitted curve in the direction sought with a large enough effect; inconclusive = small, poorly fitted or top-dose-only effect, or another doubt; inactive = no such curve, though single readings can be large; an effect the other way counts as inactive or inconclusive.
Potency is read from the fitted curve at half-maximal effect.

With `COC(=O)[C@]12CCC(C)(C)C[C@@H]1[C@@H]1C(=O)C=C3[C@@]4(C)C=C(C#N)C(=O)C(C)(C)[C@@H]4CC[C@@]3(C)[C@]1(C)CC2`, the Potency was 0.662 µM (active) in assay [1]; 526 nM (active) in assay [2]; 0.469 µM (active) in assay [3]; 0.166 µM (active) in assay [4]; 418 nM (active) in [5]; 59 nM (active) in [6]. For the same molecule, the Potency in assay [7] is 526 nM (active); in assay [8], 0.418 µM (active); in [9] it was 0.209 µM (active); in assay [10], 0.526 µM (active); in [11], 526 nM (active); in [12], 662 nM (active). Also, the Potency in [13] was 0.296 µM (active); in [14], 74.3 nM (active); in assay [15], 0.209 µM (active); in [16] it was 0.235 µM (active); in [17] it was 0.743 µM (active).

With `CN1CCC(CNc2ccc3ncc(-c4cccc(OC(F)(F)F)c4)n3n2)CC1`, the Potency in assay [1] is 16.6 µM (active); in assay [2], 10500 nM (active); in assay [3] it was 6.62 µM (active); in assay [4], 9.35 µM (active); in assay [5], 8330 nM (active); in assay [6], 4690 nM (active). Moreover, the Potency in assay [8] is 8.33 µM (active); in [9], 7.43 µM (active); in assay [10] it was 14.8 µM (active); in assay [11] it was 20900 nM (active); in [12], 7430 nM (active); in assay [13], 3.32 µM (active). For the same molecule, the Potency is 9350 nM (active) in assay [14]; 18.7 µM (active) in assay [18]; 18.7 µM (active) in [19]; 18.7 µM (active) in assay [15]; 7.43 µM (active) in assay [16]; 20.9 µM (active) in [17]. Moreover, the Potency in [20] was 7.43 µM (active).

`COc1cc2c(cc1-c1c(C)noc1C)ncc1[nH]c(=O)n([C@H](C)c3ccccn3)c12`: the Potency in [1] is 5.9 µM (active); in assay [2], 148 nM (active); in assay [3], 2.96 µM (active); in assay [4], 18.7 µM (active); in assay [5] it was 5900 nM (active); in assay [6], 264 nM (active). Further, the Potency is 6620 nM (active) in assay [7]; 20.9 µM (active) in [8]; 4.69 µM (active) in assay [9]; 3.72 µM (active) in assay [10]; 833 nM (active) in assay [11]; 833 nM (active) in assay [12]. Further, the Potency is 8.33 µM (active) in assay [13]; 743 nM (active) in assay [14]; 7.43 µM (active) in [19]; 0.296 µM (active) in [15]; 3.32 µM (active) in [16]; 2.64 µM (active) in assay [20].

As to `CC(C)C[C@H](NC(=O)CNC(=O)c1cc(Cl)ccc1Cl)B(O)O`, the Potency in assay [1] was 0.0662 µM (active); in assay [2] it was 41.8 nM (active); in assay [3], 0.0469 µM (active); in assay [4], 0.105 µM (active); in assay [5], 105 nM (active); in assay [6] it was 37.2 nM (active). The Potency in assay [7] is 105 nM (active); in assay [8] it was 0.105 µM (active); in assay [9] it was 0.0418 µM (active); in assay [10] it was 0.118 µM (active); in assay [11], 132 nM (active); in assay [12], 74.3 nM (active). The Potency was 0.132 µM (active) in assay [13]; 0.118 µM (active) in [18]; 9.35 µM (active) in [19]; 0.0372 µM (active) in assay [16]; 0.0662 µM (active) in assay [17]; 0.0418 µM (active) in assay [20].

Regarding `CN(C)Cc1c(C(=O)NCCOc2ccc(C(=O)NO)cc2)oc2ccccc12`, the Potency in assay [1] was 0.469 µM (active); in [2], 372 nM (active); in [3], 1.87 µM (active); in assay [4], 2.96 µM (active); in [5], 418 nM (active); in assay [6], 187 nM (active). Further, the Potency in assay [7] was 833 nM (active); in [8] it was 1.87 µM (active); in assay [9], 0.662 µM (active); in [10], 0.264 µM (active); in assay [11], 469 nM (active); in [12] it was 418 nM (active). Moreover, the Potency is 0.372 µM (active) in [13]; 46.9 nM (active) in [14]; 0.59 µM (active) in assay [19]; 1.05 µM (active) in [16]; 1.66 µM (active) in [17]; 0.469 µM (active) in [20].

Take `CC(=O)SC[C@@H](C)C(=O)N1CCC[C@H]1C(=O)N[C@@H](Cc1ccccc1)C(=O)O`: the Potency entry in assay [1], in assay [2], in assay [3], in assay [4], in assay [5] and in [6] was “inactive” throughout. Besides, the Potency entry in assay [9], in assay [11], in assay [12], in assay [16] and in [17] was “inactive” throughout.

On to `C1=CCOCc2cc(ccc2OCCN2CCCC2)Nc2nccc(n2)-c2cccc(c2)OCC1`, for which the Potency is 1.87 µM (active) in assay [1]; 1660 nM (active) in assay [2]; 1.66 µM (active) in [3]; 2.64 µM (active) in [4]; 743 nM (active) in assay [5]; 1480 nM (active) in [6]. The Potency in assay [7] was 4180 nM (active); in assay [9], 1.66 µM (active); in assay [10], 1.48 µM (active); in assay [11] it was 7430 nM (active); in assay [12], 2640 nM (active); in assay [13] it was 2.35 µM (active). Further, the Potency in assay [18] is 4.18 µM (active); in [19], 3.32 µM (active); in [15], 2.09 µM (active); in assay [16], 2.35 µM (active); in [17], 5.9 µM (active); in [20], 2.64 µM (active).

Turning to `O=C(CCCCCCNC(=O)c1cnc(N(c2ccccc2)c2ccccc2)nc1)NO`, the Potency is 4.18 µM (active) in [1]; 590 nM (active) in [2]; 10.5 µM (active) in assay [3]; 16.6 µM (active) in [4]; 4690 nM (active) in assay [5]; 2640 nM (active) in [6]. Besides, the Potency is 4180 nM (active) in assay [7]; 13.2 µM (active) in [8]; 4.18 µM (active) in [9]; 5.26 µM (active) in assay [10]; 2960 nM (active) in [11]; 5900 nM (active) in [12]. The Potency was 8.33 µM (active) in [13]; 5.26 µM (active) in assay [18]; 5.26 µM (active) in assay [19]; 4.18 µM (active) in [15]; 5.9 µM (active) in assay [16]; 13.2 µM (active) in assay [17]. Besides, the Potency in [20] is 6.62 µM (active).
